From PubChem
Most compounds without a hit are left out; they make up all but 1.3% or so of the library.
PGC1a acetyl inh – PGC1a acetylation modulation, inhibitor mode | U2OS PGC1a acetylation, AlphaScreen anti-acetyl-lysine; with virally co-expressed GCN5 acetyltransferase | inhibition, % at 15.6 µM | actives 0.17% (n = 350,000) | AID 651687;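 active means every replicate shows inhibition of at least 40%; inconclusive means mean inhibition at least 40% but some replicate below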;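 further: 0% = neutral control wells and 100% = positive control wells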
Statin myotox sup – suppression of simvastatin myotoxicity; rescue of ATP level, % at 7.49 µM; actives 0.78% (n = 330,000); C2C12 myotubes + simvastatin, ATP luminescence, 48 h; scaled: DMSO 0, geranylgeraniol control 100;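 active means mean ATP rescue above about 67%, or every replicate alone reaching that limit, limit read from the data, passing the limit was not always enough; inconclusive means no clear call, values can overlap the other calls; inactive means mean under the limit and some replicate under it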;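 further: myotubes were challenged with 10 µM simvastatin during compound exposure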
AI-2 QS modul – Vibrio harveyi AI-2 quorum sensing modulation | actives 0.4% (n = 300,000) | activity change, % at 7.5 µM | Vibrio harveyi JMH597 AI-2 luminescence/OD600 ratio, 9 h; hits give low values; strain lacks LuxN and CqsS sensors; 0 = neutral-control median; in the data active means activity change below about -75%, passing the limit was not always enough; inconclusive means no clear call, values can overlap the other calls;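 further: luminescence divided by OD600 gain over 9 h not by final OD600 alone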
Rce1 inhib – yeast Ras-converting enzyme inhibition; Q03530; yeast membranes, quenched prenylated peptide cleavage fluorescence; calls only; actives 0.27% (n = 290,000);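 active means fall in fluorescence gain of 50% or more versus controls, with final raw signal at or below 3038400; inconclusive means same 50% fall but final raw signal above 3038400; inactive means fall in fluorescence gain under 50%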;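 further: plate controls were neutral control wells for no effect and wells lacking membranes for full effect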
Target sequence (Q03530 whole entry, looked up): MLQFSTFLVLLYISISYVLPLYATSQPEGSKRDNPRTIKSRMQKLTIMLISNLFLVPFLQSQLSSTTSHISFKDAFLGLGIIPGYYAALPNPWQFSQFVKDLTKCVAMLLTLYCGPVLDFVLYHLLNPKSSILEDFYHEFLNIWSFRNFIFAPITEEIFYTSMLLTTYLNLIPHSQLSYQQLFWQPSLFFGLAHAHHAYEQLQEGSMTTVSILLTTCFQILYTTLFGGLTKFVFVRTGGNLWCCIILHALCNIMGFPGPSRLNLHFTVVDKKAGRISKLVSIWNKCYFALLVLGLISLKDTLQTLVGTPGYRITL
HIF act – HIF pathway transcriptional activation; activation, % at 7.5 µM (by protocol); U2OS HRE-luciferase reporter, luminescence; normalized: DMSO 0%, desferrioxamine 100%; AID 1910; actives 0.32% (n = 300,000);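 active means mean activation of at least 10% of the iron chelator positive control signal, with at least half of replicates also reaching 10%; inconclusive means mean and replicate majority disagree about reaching 10%; inactive means mean and most replicates under 10%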
JMH597 growth – retest: blocks Vibrio harveyi JMH597 growth | shares compounds with AI-2 QS modul | OD600 absorbance, 9 h; lacks LuxN and CqsS sensors | growth inhibition, % at 7.5 µM | actives 1% (n = 750) | AID 2726;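 active means every replicate shows growth inhibition above 50%; inconclusive means at least half, but not all, replicates pass that cutoff; inactive means fewer than half of replicates pass it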
BB721 lum counter – retest counter-screen: BB721 constitutive quorum sensing luminescence decrease | shares compounds with AI-2 QS modul | Vibrio harveyi BB721 luminescence, 9 h | inhibition, % at 7.5 µM | actives 95% (n = 750) | AID 2727;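 active means inhibition above about 80% in every replicate, not just on average, limit read from the data; inconclusive means at least half of replicates past the limit, but not all; inactive means fewer than half of replicates past the limit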
BB721 growth – retest: blocks Vibrio harveyi BB721 growth; shares compounds with AI-2 QS modul; OD600 absorbance, 9 h; growth inhibition, % at 7.5 µM; actives 3% (n = 750); AID 2728;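 active means every replicate shows growth inhibition above 50%; inconclusive means at least half but not all replicates above 50% inhibition; inactive means under half of replicates above 50% inhibition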
JMH597 AI-2 mod – Vibrio harveyi AI-2 signaling luminescence modulation – JMH597 strain, confirmation; inhibition, % at 7.5 µM; shares compounds with AI-2 QS modul; Vibrio harveyi JMH597 AI-2 quorum sensing luminescence, 9 h; luxN and CqsS knockout, AI-2 only; actives 97% (n = 750); AID 2736;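 active means every replicate shows more than 75% inhibition of signal versus neutral control wells; inconclusive means half to three quarters of replicates exceed 75% inhibition; inactive means fewer than half of replicates exceed 75% inhibition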
* hit, by the source's call; i = inactive; ? = inconclusive; nt = no result shown; + = active, no number.

SMILES	PGC1a acetyl inh	Statin myotox sup	AI-2 QS modul	Rce1 inhib	HIF act	JMH597 growth	BB721 lum counter	BB721 growth	JMH597 AI-2 mod
Cc1cccc(NS(=O)(=O)c2ccc(Oc3ccccc3)cc2)n1	-3.8	-7.7	-89.3*	i	-1.3	25.1	11.1	-19.9	96.4*
CCCNC(=O)N1C[C@H](C)[C@@H](OC)CN(C)C(=O)c2cc(NC(=O)C3CCC3)ccc2OC[C@H]1C	4.0	1.6	nt	nt	nt	nt	nt	nt	nt
Cc1cc(C)cc(NC(=O)Cn2nnc3ccccc3c2=O)c1	nt	nt	-82.9*	i	0.1	-22.8	96.0*	-10.7	97.4*
C[C@@H]1CCCCO[C@H](CN(C)C(=O)C2CCCCC2)[C@H](C)CN([C@@H](C)CO)C(=O)c2cc(NC(=O)Nc3ccccc3)ccc2O1	-3.4	nt	nt	nt	nt	nt	nt	nt	nt
CC(=O)OCCCNc1cc(Sc2nc3ccccc3s2)c2nonc2c1[N+](=O)[O-]	5.2	28.5	-7.4	i	1.0	nt	nt	nt	nt
COC(C[C@H](O)C[C@H](O)[C@@H](C)OCc1ccccc1)OC	nt	5.9	10.9	+	0.5	nt	nt	nt	nt
NS(=O)(=O)c1cccc(NC(=O)Cn2cnc3ccccc3c2=O)c1	nt	20.5	-85.1*	i	-0.1	18.0	93.1*	-3.1	94.7*
COc1ccccc1CNC(=O)c1ccc(S(=O)(=O)N(C)C)cc1	8.6	-43.1	-79.6*	i	0.7	-5.1	84.5*	0.1	90.0*
O=[N+]([O-])c1ccc(Nc2ccccc2)c2nonc12	nt	-18.7	24.5	i	-0.4	nt	nt	nt	nt
COc1ccc2c3c(n(C)c2c1)[C@@H](CO)N(C(=O)c1ccncc1)CC31CN(C(C)=O)C1	-12.8	nt	nt	nt	nt	nt	nt	nt	nt
c1coc(CNc2nc(N3CCCCC3)nc3ccccc23)c1	-26.1	-28.0	37.4	i	-0.6	nt	nt	nt	nt
C[C@@H]1CN([C@H](C)CO)C(=O)Cc2cc(NS(=O)(=O)c3cn(C)cn3)ccc2O[C@H]1CN(C)Cc1ccc2c(c1)OCO2	-1.9	-6.6	nt	nt	nt	nt	nt	nt	nt
CCOc1ccc(NC(=O)CN2C(=O)NC(C)(c3ccc(OC(F)F)cc3)C2=O)cc1 (configuration not stated)	nt	23.8	-92.6*	i	-0.3	41.0	93.9*	56.8*	96.0*
Cc1cccc(NC(=O)CN2C(=O)NC(C)(c3ccc4c(c3)OCO4)C2=O)c1 (configuration not stated)	-3.6	nt	-87.0*	i	-0.2	-5.4	88.4*	4.2	91.9*
CCCC1(CCC)NC(=O)N(CC(=O)N2CCN(C(=O)c3ccco3)CC2)C1=O	-1.4	97.8*	-2.2	i	-0.7	nt	nt	nt	nt
Cc1ccc(O)c(/C=N/NC(=O)Cc2ccc(Cl)cc2)c1	-5.3	-19.4	-93.3*	i	-1.4	31.0	98.6*	32.8	98.9*
O=C(COc1c(Br)cc(Br)c2cccnc12)N1CCCCC1	-12.6	nt	15.4	i	-0.1	nt	nt	nt	nt
CC(C)CCNC(=O)NC(=O)COc1ncnc2sccc12	1.8	-3.8	-80.9*	i	-0.2	-6.1	95.9*	4.9	97.1*
O=C(Nc1ccccc1F)N1CC(=O)N2[C@H](CO)[C@H](c3ccc(C#CC4CCCC4)cc3)[C@@H]2C1	0.8	nt	nt	nt	nt	nt	nt	nt	nt
O=C(CNC(=O)c1cccs1)OCc1ccc(Br)cc1	1.8	nt	?	i	-0.8	30.2	91.0*	-2.4	92.5*
CC1CCN(C(=O)c2cc(-c3ccc4c(c3)OCO4)on2)CC1	nt	16.3	-90.0*	i	-1.1	-12.7	96.4*	-20.4	97.2*
O=C(C1CC1)N1CC2(C1)[C@H](c1ccccc1)[C@@H](CO)N2C(=O)c1cccnc1	3.3	nt	nt	nt	nt	nt	nt	nt	nt
N#CCSc1nnc(COc2cccc3ccccc23)n1-c1ccccc1	nt	nt	21.1	i	-0.3	nt	nt	nt	nt
Cc1ccc(CSc2nnc(-c3ccccn3)n2N)cc1	-7.9	nt	?	i	1.8	0.2	91.4*	-20.9	94.6*
O=C(C[C@@H]1CC[C@@H]2[C@H](COC[C@H](O)CN2Cc2ccc(F)cc2)O1)N1CCc2ccccc2C1	5.1	15.9	nt	nt	nt	nt	nt	nt	nt
SMILES	PGC1a acetyl inh	Statin myotox sup	AI-2 QS modul	Rce1 inhib	HIF act	JMH597 growth	BB721 lum counter	BB721 growth	JMH597 AI-2 mod
C[C@H](CO)N1C[C@H](C)[C@@H](CN(C)Cc2ccc(C(F)(F)F)cc2)OCCCC[C@H](C)Oc2ccc(NS(=O)(=O)c3cccs3)cc2C1=O	-12.6	-61.8	nt	nt	nt	nt	nt	nt	nt
Cc1ccc(SCC(=O)N(C)C2CCS(=O)(=O)C2)cc1 (configuration not stated)	nt	nt	6.8	i	-0.1	nt	nt	nt	nt
CN1c2ccc(-c3ccccc3)cc2[C@H]2[C@H](CCN2C(=O)CC2CC2)[C@H]1CO	11.4	38.6	nt	nt	nt	nt	nt	nt	nt
C[C@H](CO)N1C[C@H](C)[C@@H](CN(C)S(=O)(=O)c2ccc(F)cc2)Oc2cc(C3=CCCCC3)ccc2S1(=O)=O	-12.7	-28.1	nt	nt	nt	nt	nt	nt	nt
CC(=O)C[C@@H](O)CC(=O)[C@H]1OC(=O)CCCCCc2ccccc21	-0.6	8.3	nt	nt	nt	nt	nt	nt	nt
C[C@H]1CN([C@@H](C)CO)S(=O)(=O)c2ccc(C3=CCCC3)cc2O[C@@H]1CN(C)C(=O)c1cnccn1	8.2	-23.8	nt	nt	nt	nt	nt	nt	nt
O=C(CSc1nncs1)Nc1ccc(S(=O)(=O)N2CCCC2)cc1	9.9	0.8	-83.4*	i	-1.9	0.4	92.9*	19.1	94.9*
Cc1cc(C)n2cc(CSc3nnnn3C)nc2n1	3.0	8.5	17.2	i	-0.2	nt	nt	nt	nt
COc1ccc(C(=O)NCC2(c3ccccc3)CCCC2)c(OC)c1	2.5	6.2	10.0	i	-1.7	nt	nt	nt	nt
CC(C)n1c(SCC(=O)Nc2nc3c(s2)CCCC3)nc2c1c(=O)n(C)c(=O)n2C	-12.9	98.7*	34.6	i	-0.3	nt	nt	nt	nt
Cc1cc(NC(=O)Cn2c(C)nc3ccccc3c2=O)ccc1Br	6.3	-1.6	-86.6*	i	0.0	5.4	98.8*	-17.9	99.1*
Oc1ccc(Cl)cc1CNc1nccs1	-7.4	-0.2	-79.5*	i	-1.2	26.1	92.0*	38.4	91.7*
CC(=O)c1cccc(NC(=O)CSC(=O)c2ccccc2)c1	-1.7	10.4	-86.7*	i	30.1*	11.0	95.2*	0.4	96.7*
COc1ccc(C(=O)Nc2ccc3c(c2)C(=O)N(C)C[C@@H](OC)[C@@H](C)CN(C(C)=O)[C@H](C)CO3)cc1	9.7	-3.8	nt	nt	nt	nt	nt	nt	nt
O=C(NC(=S)NNC(=O)c1ccco1)c1ccc(Br)cc1	nt	11.9	-128.2*	i	0.1	nt	nt	nt	nt
